Assay results from PubChem BioAssay (NCATS).
Records with an inconclusive call do not appear. Active and inactive are the calls of the source. Calls follow the shape of the dose curve; as a rule, active = well fitted activation curve with a large enough effect; inconclusive = small, poorly fitted or top-dose-only effect; inactive = no such curve, though single readings can be large or run the other way.

molecular target: Rap guanine nucleotide exchange factor 3 (Homo sapiens) (UniProt O95398); assay: Confirmatory qHTS for agonist of cAMP-regulated guanine nucleotide exchange factor 3 (EPAC1) (AID 1645881); details: EPAC1 Rap1B BODIPY-GDP exchange fluorescence; series mostly up to 154 µM;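 also: EPAC1 catalysed release of BODIPY-GDP from Rap1B seen as fluorescence loss; 100% = effect of cAMP agonist control; nearly all actives have a fitted effect of over 75% in size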
Sequence (O95398 whole entry, looked up): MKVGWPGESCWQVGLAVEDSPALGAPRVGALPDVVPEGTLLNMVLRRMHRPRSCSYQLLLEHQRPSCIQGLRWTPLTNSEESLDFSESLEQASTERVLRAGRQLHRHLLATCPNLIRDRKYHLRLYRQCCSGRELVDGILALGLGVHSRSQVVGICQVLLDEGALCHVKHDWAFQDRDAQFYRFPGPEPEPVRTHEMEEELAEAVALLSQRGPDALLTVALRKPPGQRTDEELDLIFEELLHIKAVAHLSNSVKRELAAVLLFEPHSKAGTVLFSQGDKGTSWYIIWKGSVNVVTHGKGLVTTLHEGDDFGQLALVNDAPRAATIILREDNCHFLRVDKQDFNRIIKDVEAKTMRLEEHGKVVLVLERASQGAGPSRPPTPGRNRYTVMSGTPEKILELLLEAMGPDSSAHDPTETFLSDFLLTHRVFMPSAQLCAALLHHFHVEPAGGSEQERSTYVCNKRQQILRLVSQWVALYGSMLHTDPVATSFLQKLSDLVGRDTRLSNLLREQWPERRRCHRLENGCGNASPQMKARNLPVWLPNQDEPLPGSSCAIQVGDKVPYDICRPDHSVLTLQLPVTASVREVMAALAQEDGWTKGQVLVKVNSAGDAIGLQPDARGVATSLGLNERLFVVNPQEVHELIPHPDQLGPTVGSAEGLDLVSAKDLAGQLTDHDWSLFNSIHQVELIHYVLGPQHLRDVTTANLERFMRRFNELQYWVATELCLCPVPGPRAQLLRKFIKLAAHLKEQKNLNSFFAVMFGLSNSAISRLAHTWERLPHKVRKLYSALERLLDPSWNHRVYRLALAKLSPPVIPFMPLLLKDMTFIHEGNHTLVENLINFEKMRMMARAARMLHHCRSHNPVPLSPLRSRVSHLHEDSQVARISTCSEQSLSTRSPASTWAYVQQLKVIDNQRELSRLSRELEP

Potency, inactive:
COc1ccccc1[C@]1(C)ON(c2ccccc2C(F)(F)F)C1=O, COc1ccc(C(CC(=O)c2ccc(C)cc2)C(C#N)C#N)cc1OC (stereo not given), COc1ccc(-n2c(NC(=O)c3ccco3)c(C#N)c3nc4ccccc4nc32)cc1, Cc1ccc(C)c(N2CCN(C(=O)c3ccc4c(=O)n5c(nc4c3)CCCCC5)CC2)c1, Oc1ccc2ccccc2c1/C=N/c1nc2c(s1)CCCC2, Nc1c2c(=O)[nH]c(O)cc2nn1-c1ccccc1, Cc1ccc(C)c(-c2ccc(=O)n(Cc3c(F)cccc3Cl)n2)c1, O=C(O)c1ccc(-c2nc(-c3ccc(Cl)cc3Cl)cs2)cc1, O=C(Nc1ccccc1)C1=C(O)CC(c2ccc(Cl)cc2)N2CCN=C12 (stereo not given), COc1ccc(CN(C(=O)c2cccs2)c2nccs2)cc1OC, CC(C)Nc1nc(NC(C)C)nc(OCCOC(=O)c2ccccc2)n1, Cc1cccn2c(=O)c3cc(C#N)c(=NC(=O)c4ccccc4)n(Cc4ccco4)c3nc12, CCOc1ccc(C(=O)N2CC(=O)Nc3ccc(C)cc3C2c2ccc(F)cc2)cc1OCC (stereo not given), CCOc1ncccc1C(=O)OC(C)C(=O)Nc1ccc(Cl)cn1 (stereo not given), CCc1ccc(C(c2ccccc2)c2c(C)[nH]c3ccccc23)s1 (stereo not given), COc1ccc(NC(=O)CN(C)C(=O)c2cc(-c3ccco3)nc3ccccc23)cc1, COc1ccc(/C=N/NC(=O)c2[nH]c3ccc(Br)cc3c2-c2ccccc2)c(C(=O)O)c1OC, COCCCNC(=O)C[C@@H]1C[C@@]2(C(=O)OC)CCCCC=C2N(Cc2cccc3ccccc23)C1=O, COc1cc(OC)c(NC(=O)CN(C)S(=O)(=O)c2ccc(-c3ccc(=O)[nH]n3)s2)cc1Cl, COc1cccc(C(=O)Nc2ccc(NC(=O)c3ccco3)c(Cl)c2)c1, O=C(O)c1ccc(N2C(=O)CC(SC(=NCc3ccc4c(c3)OCO4)Nc3ccc(F)cc3)C2=O)cc1 (stereo not given), Cc1sc2ncnc(N3CCC(C(=O)Nc4ccccc4C(C)(C)C)CC3)c2c1C, CC(C)Cc1ccc(CN2C(C(C)C)C(=O)N(Cc3cn(CCC4OCCO4)nn3)CCS2(=O)=O)cc1 (stereo not given), COc1ccc(Oc2cn[nH]c2-c2ccc(OC)cc2O)cc1, CCCC1=C/C(=C/c2ccc(-c3ccccc3OC)o2)C(=O)O1, Fc1ccc(/C=C2\CCCC3=C2Nc2ncnn2C3c2ccc(F)cc2)cc1 (stereo not given), CC[C@@H]1CC=C[C@H]2[C@H]1C(=O)N(Cc1ccccc1)[C@H]2c1ccc(OC)c(Cl)c1, CN(C)S(=O)(=O)c1ccc(N2CCCC2)c(C(=O)NCC2COc3ccccc3O2)c1 (stereo not given), CCc1nc2c(OCC3CCCCC3)cccn2c1N(C)C(=O)c1ccc(C)cc1, Cn1cnnc1SCC(=O)Nc1sc2c(c1C(N)=O)CCC2, Cc1ccc(CNc2nc(NCc3ccccc3)nc3ccsc23)c(C)c1, COCCCn1c(=O)/c(=C\c2ccccc2OC(C)C)s/c1=C(/C#N)C(=O)Nc1ccc(C(=O)O)cc1, CC(C)(C)Cc1c(-c2ccccc2)nc2ccc(Cl)cn12, COc1ccc(Cl)cc1NC(=O)c1c(NCc2ccc(C)o2)sc2c1CCCCC2, COc1cccc(OCc2nc3ccccc3n2Cc2ccccc2)c1, O=C(NCCCN1CCOCC1)c1ccc2c(c1)N(Cc1cccc(Cl)c1)C(=O)c1ccccc1S2, COc1ccc(/C=C/C(=O)Oc2ccc(C)c(C)c2)cc1OC, CC(C)c1ccc(/C=C/C(=O)Nc2ccc(CN3CCOCC3)cc2)cc1, Cc1ccc(C)c(Cn2c(C3CC(=O)N(c4ccccc4C)C3)nc3ccccc32)c1 (stereo not given), Cc1cc(C)nc(NS(=O)(=O)c2ccc(NC(=O)CN3C(=O)S/C(=C\c4ccccc4)C3=O)cc2)n1

molecular target: Rap guanine nucleotide exchange factor 4 (Homo sapiens) (UniProt Q8WZA2); assay: Confirmatory qHTS for agonist of cAMP-regulated guanine nucleotide exchange factor 4 (EPAC2) (AID 1645884); details: EPAC2 GEF activity, Rap1B-BODIPY-GDP fluorescence; series mostly up to 154 µM;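 also: nucleotide exchange releases bodipy-GDP from Rap1 and this lowers its fluorescence; % is scaled to controls: 0 for no effect and ±100 for the full control effect; nearly all actives have a fitted effect of over 65% in size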
Sequence (Q8WZA2 whole entry, looked up): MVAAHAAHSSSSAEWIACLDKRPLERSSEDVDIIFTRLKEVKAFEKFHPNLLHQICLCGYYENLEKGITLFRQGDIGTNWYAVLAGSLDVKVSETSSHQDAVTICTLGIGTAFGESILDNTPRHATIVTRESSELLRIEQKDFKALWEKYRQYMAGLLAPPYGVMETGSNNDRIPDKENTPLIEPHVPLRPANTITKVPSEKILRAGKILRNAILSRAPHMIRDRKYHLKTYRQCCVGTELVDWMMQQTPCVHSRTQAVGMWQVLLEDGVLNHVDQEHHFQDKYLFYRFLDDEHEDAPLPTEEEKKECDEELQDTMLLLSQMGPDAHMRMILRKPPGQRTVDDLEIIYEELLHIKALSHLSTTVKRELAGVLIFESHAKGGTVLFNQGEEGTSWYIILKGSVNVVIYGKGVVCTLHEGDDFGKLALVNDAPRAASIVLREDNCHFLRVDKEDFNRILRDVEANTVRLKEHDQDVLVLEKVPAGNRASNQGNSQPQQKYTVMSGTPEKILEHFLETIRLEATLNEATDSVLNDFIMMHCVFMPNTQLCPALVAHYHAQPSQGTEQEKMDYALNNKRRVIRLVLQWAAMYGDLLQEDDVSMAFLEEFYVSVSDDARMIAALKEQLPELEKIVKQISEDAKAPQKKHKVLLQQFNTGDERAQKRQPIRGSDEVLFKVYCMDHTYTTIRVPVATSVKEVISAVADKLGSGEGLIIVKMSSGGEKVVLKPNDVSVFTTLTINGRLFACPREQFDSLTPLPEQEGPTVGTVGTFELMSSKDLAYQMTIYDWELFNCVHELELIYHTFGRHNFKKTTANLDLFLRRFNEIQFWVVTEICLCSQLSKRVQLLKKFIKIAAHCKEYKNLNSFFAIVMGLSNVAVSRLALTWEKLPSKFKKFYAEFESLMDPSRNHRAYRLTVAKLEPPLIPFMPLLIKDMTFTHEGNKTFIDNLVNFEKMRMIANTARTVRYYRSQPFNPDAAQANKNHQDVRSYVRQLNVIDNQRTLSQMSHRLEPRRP

Potency, inactive:
COc1ccccc1[C@]1(C)ON(c2ccccc2C(F)(F)F)C1=O, COc1ccc(C(CC(=O)c2ccc(C)cc2)C(C#N)C#N)cc1OC (stereo not given), COc1ccc(-n2c(NC(=O)c3ccco3)c(C#N)c3nc4ccccc4nc32)cc1, Oc1ccc2ccccc2c1/C=N/c1nc2c(s1)CCCC2, Nc1c2c(=O)[nH]c(O)cc2nn1-c1ccccc1, Cc1ccc(C)c(-c2ccc(=O)n(Cc3c(F)cccc3Cl)n2)c1, O=C(Nc1ccccc1)C1=C(O)CC(c2ccc(Cl)cc2)N2CCN=C12 (stereo not given), COc1ccc(CN(C(=O)c2cccs2)c2nccs2)cc1OC, CC(C)Nc1nc(NC(C)C)nc(OCCOC(=O)c2ccccc2)n1, CCOc1ccc(C(=O)N2CC(=O)Nc3ccc(C)cc3C2c2ccc(F)cc2)cc1OCC (stereo not given), CCc1ccc(C(c2ccccc2)c2c(C)[nH]c3ccccc23)s1 (stereo not given), COc1ccc(NC(=O)CN(C)C(=O)c2cc(-c3ccco3)nc3ccccc23)cc1, COc1cc(OC)c(NC(=O)CN(C)S(=O)(=O)c2ccc(-c3ccc(=O)[nH]n3)s2)cc1Cl, O=C(O)c1ccc(N2C(=O)CC(SC(=NCc3ccc4c(c3)OCO4)Nc3ccc(F)cc3)C2=O)cc1 (stereo not given), Cc1sc2ncnc(N3CCC(C(=O)Nc4ccccc4C(C)(C)C)CC3)c2c1C, CC[C@@H]1CC=C[C@H]2[C@H]1C(=O)N(Cc1ccccc1)[C@H]2c1ccc(OC)c(Cl)c1, CN(C)S(=O)(=O)c1ccc(N2CCCC2)c(C(=O)NCC2COc3ccccc3O2)c1 (stereo not given), CCc1nc2c(OCC3CCCCC3)cccn2c1N(C)C(=O)c1ccc(C)cc1, Cn1cnnc1SCC(=O)Nc1sc2c(c1C(N)=O)CCC2, Cc1ccc(CNc2nc(NCc3ccccc3)nc3ccsc23)c(C)c1, COc1ccc(Cl)cc1NC(=O)c1c(NCc2ccc(C)o2)sc2c1CCCCC2, COc1cccc(OCc2nc3ccccc3n2Cc2ccccc2)c1, O=C(NCCCN1CCOCC1)c1ccc2c(c1)N(Cc1cccc(Cl)c1)C(=O)c1ccccc1S2, COc1ccc(/C=C/C(=O)Oc2ccc(C)c(C)c2)cc1OC, CC(C)c1ccc(/C=C/C(=O)Nc2ccc(CN3CCOCC3)cc2)cc1, Cc1ccc(C)c(Cn2c(C3CC(=O)N(c4ccccc4C)C3)nc3ccccc32)c1 (stereo not given), Cc1cc(C)nc(NS(=O)(=O)c2ccc(NC(=O)CN3C(=O)S/C(=C\c4ccccc4)C3=O)cc2)n1

activation, inactive:
Cc1ccc(C)c(N2CCN(C(=O)c3ccc4c(=O)n5c(nc4c3)CCCCC5)CC2)c1 5.24% [at 17.1 µM, percent relative to cAMP agonist control], O=C(O)c1ccc(-c2nc(-c3ccc(Cl)cc3Cl)cs2)cc1 10.1% [at 17.1 µM, percent relative to cAMP agonist control], Cc1cccn2c(=O)c3cc(C#N)c(=NC(=O)c4ccccc4)n(Cc4ccco4)c3nc12 11% [at 17.1 µM, percent relative to cAMP agonist control], CCOc1ncccc1C(=O)OC(C)C(=O)Nc1ccc(Cl)cn1 (stereo not given) 7.63% [at 17.1 µM, percent relative to cAMP agonist control], COc1ccc(/C=N/NC(=O)c2[nH]c3ccc(Br)cc3c2-c2ccccc2)c(C(=O)O)c1OC 2.8% [at 17.1 µM, percent relative to cAMP agonist control], COCCCNC(=O)C[C@@H]1C[C@@]2(C(=O)OC)CCCCC=C2N(Cc2cccc3ccccc23)C1=O 3.32% [at 17.1 µM, percent relative to cAMP agonist control], COc1cccc(C(=O)Nc2ccc(NC(=O)c3ccco3)c(Cl)c2)c1 0% [at 17.1 µM, percent relative to cAMP agonist control], CC(C)Cc1ccc(CN2C(C(C)C)C(=O)N(Cc3cn(CCC4OCCO4)nn3)CCS2(=O)=O)cc1 (stereo not given) 4.64% [at 17.1 µM, percent relative to cAMP agonist control], COc1ccc(Oc2cn[nH]c2-c2ccc(OC)cc2O)cc1 9.65% [at 17.1 µM, percent relative to cAMP agonist control], CCCC1=C/C(=C/c2ccc(-c3ccccc3OC)o2)C(=O)O1 1.16% [at 17.1 µM, percent relative to cAMP agonist control], Fc1ccc(/C=C2\CCCC3=C2Nc2ncnn2C3c2ccc(F)cc2)cc1 (stereo not given) 4.94% [at 17.1 µM, percent relative to cAMP agonist control], COCCCn1c(=O)/c(=C\c2ccccc2OC(C)C)s/c1=C(/C#N)C(=O)Nc1ccc(C(=O)O)cc1 8.99% [at 17.1 µM, percent relative to cAMP agonist control], CC(C)(C)Cc1c(-c2ccccc2)nc2ccc(Cl)cn12 9.48% [at 17.1 µM, percent relative to cAMP agonist control]
